High-throughput results: PubChem, National Center for Advancing Translational Sciences (NCATS)
PLK1 PBD inh – qHTS for Inhibitors of PLK1-PDB (polo-like kinase 1 - polo-box domain): Primary Screen. Serine/threonine-protein kinase PLK1 (Homo sapiens), P53350. 360,000 compounds, 2.8% hits. Plk1 PBD binding of FITC phosphopeptide, fluorescence polarization. Potency, µM, for the others: max response, negative = inhibition, most hits filed as inhibitors; further: potency means the concentration at half of the fitted maximal effect; series mostly up to about 57 µM; nearly all actives have a fitted effect of over 65% in size
CCT chaperon mod – High-Throughput Screening for Modulators of Cytosolic Chaperonin Activity; purified chaperonin ATPase assay, HTRF ADP detection, 30 min; AID 651819, 2012; 360,000 compounds, 0.3% hits; activity change, % (test concentration not listed), hits read low; in the data active means activity change below about -30%
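Nucleotide hydrolysis assay: TRiC at 20–40 nM final (set by batch activity) with 10 uM ATP, 30 min at 37 °C, in presence of 76 uM compound. Detection by competitive ADP HTRF, 30 min ambient.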
Sfp PPTase inh – qHTS Assay for Inhibitors of Bacillus subtilis Sfp phosphopantetheinyl transferase (PPTase). 4'-phosphopantetheinyl transferase ffp (Bacillus subtilis), Q9F4F7. Biochemical Sfp PPTase activity, qHTS. Potency, µM, for inactives: largest response in the series, negative = inhibition, hits mostly inhibitors. 310,000 compounds, 3.5% hits;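 further: the enzyme is Sfp with the accession as filed and its product quenches rhodamine fluorescence; potency means the concentration at half of the fitted maximal effect; 0% = enzyme reaction without inhibitor and -100% = no enzyme wells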
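Buffer: 50 mM Hepes-Na pH 7.6, 10 mM MgCl2, 0.01% Nonidet P-40, 0.01% BSA. Enzyme 15 nM, pre-exposed to compound 15 min; substrates then added and fluorescence change tracked over 30 min.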
G9a block – qHTS Assay for Inhibitors of Histone Lysine Methyltransferase G9a. Histone-lysine N-methyltransferase EHMT2 (Homo sapiens), Q96KQ7. G9a H3K9 monomethylation, AlphaScreen, 2 h. Potency, µM (top dose mostly 102 µM), without a hit: top-dose activity, negative = inhibition, hits mostly inhibitors. 350,000 compounds, 8.8% hits; further: potency means the concentration at half of the fitted maximal effect; nearly all actives have a fitted effect of over 75% in size
Target sequence (Q96KQ7 913-1193 limits assumed): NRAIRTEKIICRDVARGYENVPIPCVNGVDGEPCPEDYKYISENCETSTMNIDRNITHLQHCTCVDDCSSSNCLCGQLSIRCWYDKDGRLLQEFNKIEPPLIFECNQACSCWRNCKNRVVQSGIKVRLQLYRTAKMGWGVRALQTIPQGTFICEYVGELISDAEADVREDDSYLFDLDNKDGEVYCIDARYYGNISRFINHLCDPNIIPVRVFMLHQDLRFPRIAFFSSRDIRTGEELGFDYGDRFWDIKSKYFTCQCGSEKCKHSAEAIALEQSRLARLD
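AlphaScreen read-out: biotin-H3K9 peptide (500 nM) methylation by 20 nM enzyme with 20 uM SAM, 2 h at room temperature after 15 min compound preincubation; anti-monomethyl H3K9 antibody plus donor/acceptor beads, 10 min dark.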
VDR inh – Inhibitors of the vitamin D receptor (VDR): qHTS; Vitamin D3 receptor (Homo sapiens), P11473; VDR-SRC2-3 peptide fluorescence polarization, 2 h; Potency, µM, for the others: max response, negative = inhibition, most hits filed as inhibitors; 400,000 compounds, 0.93% hits; further: potency means the concentration at half of the fitted maximal effect
Target sequence (P11473 whole entry, looked up): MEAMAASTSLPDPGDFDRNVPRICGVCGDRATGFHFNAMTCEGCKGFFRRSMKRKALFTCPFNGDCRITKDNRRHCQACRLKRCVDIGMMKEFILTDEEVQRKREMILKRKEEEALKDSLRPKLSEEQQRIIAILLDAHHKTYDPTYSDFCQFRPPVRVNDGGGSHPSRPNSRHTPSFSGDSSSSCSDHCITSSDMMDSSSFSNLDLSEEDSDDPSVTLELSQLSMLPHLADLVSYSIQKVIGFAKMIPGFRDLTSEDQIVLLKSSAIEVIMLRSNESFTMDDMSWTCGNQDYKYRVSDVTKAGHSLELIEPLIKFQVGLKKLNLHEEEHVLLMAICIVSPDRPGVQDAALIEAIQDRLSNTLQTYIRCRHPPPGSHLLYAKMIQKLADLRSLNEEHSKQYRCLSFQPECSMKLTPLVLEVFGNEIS
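Two reagent solutions held at 4 deg C in the dark were dispensed, compounds pinned at 23 nl, and the mixture incubated 2 h at room temperature. Read-out: fluorescence polarization of VDR–SRC2-3 peptide binding.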
Mm-Cpn inhibitor – Inhibitors of TCP-1 ring complex (TRiC) of Methanococcus maripaludis (MmCpn): qHTS. purified Mm-Cpn ATPase, ADP Transcreener TR-FRET. 330,000 compounds, 0.031% hits. Potency, µM (doses to about 76.9 µM), without a hit: at the top dose activity, negative = inhibition, actives largely listed as inhibitors; further: potency means the concentration at half of the fitted maximal effect; nearly all actives have a fitted effect of over 80% in size
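Reaction buffer contained 30 mM Tris pH 7.4, 100 mM KCl, 5 mM MgCl2 and 1 mM DTT. Mm-CPN (25 nM final) hydrolysed 10 uM ATP over 30 min at 37°C; ADP was read by HTRF.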
An asterisk follows results filed as active; ? = inconclusive; nt = not tested or not shown; ! = not active in a repeat; [ ] = remark or other dose. In the library only some 10% were active in any assay of this set; here they are far more common. Unless noted, the call rests on the fitted dose curve; in most records, active means well fitted curve in the direction sought with a large enough effect; inconclusive means small, poorly fitted or top-dose-only effect, or another doubt; inactive means no such curve, though single readings can be large; an effect the other way counts as inactive or inconclusive. Unless noted, on the % scale 0 is the no-effect control and ±100 the full control effect.

SMILES	PLK1 PBD inh	CCT chaperon mod	Sfp PPTase inh	G9a block	VDR inh	Mm-Cpn inhibitor
O=C(c1ccccc1)N1CCN(Cc2c[nH]c3ccccc23)CC1	-5.4%	-0.4	13.1%	3.1%[59 µM]	20.3%	-2.9%
O=C(NNc1ccc(F)cc1F)c1c(F)cccc1Cl	-10.3%	1.3	7.9%	-2.4%	-13.0%	0.1%
COc1ccc(-c2noc(-c3ccc(C)cc3Cl)n2)cc1OC	nt	nt	nt	-2.6%[59 µM]	-10.0%	nt
O=C(NCc1ccccc1F)C1CCN(c2nnc(-n3cccc3)s2)CC1	nt	nt	nt	-1.8%[59 µM]	-0.8%	nt
COc1cccc(NC(=O)CSc2nnc3[nH]c(=O)cc(-c4ccccc4)n23)c1	nt	nt	nt	?	1.6%	nt
O=C(Nc1ccccc1Cl)C(Cl)C(=O)c1ccccc1 (configuration not stated)	1.68µM*	-2.5	13.2%	39.8µM*	-10.8%	-6.1%
Cc1ccc(NC(=O)c2cc3c(=O)[nH]c4ccccc4c3n2C)cc1F	nt	nt	nt	-21.8%[59 µM]	25.2%	nt
COc1ccc(CCC(=O)NNC(=S)Nc2cccc(C(C)=O)c2)cc1	-26.8%	-1.7	8.4%	39.8µM*	-12.2%	0.2%
CCOC(=O)/C(=C/c1c(C)n(C)c2ccc([N+](=O)[O-])cc12)C(C)=O	-24.9%	1.1	-10.1%	22.3%[59 µM]	?	-1.9%
CCCc1cnc2c(c1SCC(=O)Nc1ccccc1F)c(=O)n(C)c(=O)n2C	nt	nt	nt	3.9%[59 µM]	-3.7%	nt
CCn1cc2nc(SCc3ccc(F)cc3)n(Cc3ccc(Cl)cc3)c(=O)c2n1	nt	nt	nt	2.5%[59 µM]	1.8%	nt
CCOc1ccc(/C=N/N2CCN(Cc3ccccc3)CC2)cc1	8.1%	-4.6	2.0%	39.8µM*	6.4%	1.6%
O=C(COCc1cc(-c2ccco2)on1)Nc1cccc(O)c1	nt	nt	nt	-40.2%[59 µM]	6.5%	nt
CCc1ccc(C(C)NC(=O)c2cc(C)oc2C)cc1 (configuration not stated)	?	-1.3	15.8µM*	?	-16.6%	-1.6%
COc1ccc(-n2nc3c(N4CCC(C(=O)NCC(C)c5ccccc5)CC4)nnc(C)c3c2C)cc1 (configuration not stated)	6.7µM*	-0.1	13.4%	-0.4%	?	-3.1%
FC(F)(F)c1cccc(-c2nnc3ccc(C(F)(F)F)cn23)c1	-13.3%	-10.7	19.7%	35.5µM*	-16.0%	0.3%
O=C1Nc2ccccc2/C1=N\c1sc2c(c1C(=O)Nc1ccccc1)CCCC2	?	1.0	4.0%	12.6µM*	-28.0%	-0.8%
O=[N+]([O-])c1ccccc1N/N=C1\CC2CC=CC12 (configuration not stated)	5.0%	-2.1	-11.0%	11.2µM*	0.0%	-3.0%
O=C(NCc1ccc2c(c1)OCO2)c1cc2c(s1)CSC2	-26.9%	-7.0	-8.2%	35.5µM*	-12.6%	-2.3%
CCN1C(=O)c2ccccc2Sc2ccc(NC(=O)c3ccc(C)c(F)c3)cc21	nt	nt	nt	2.5%[59 µM]	20.0%	nt
Cc1cc(C)cc(NC(=O)CN(C)S(=O)(=O)c2ccc3[nH]c4c(c3c2)CCCC4)c1	nt	nt	nt	?	18.5%	nt
c1ccc(CNc2ncnc3ccc(-c4cccnc4)cc23)cc1	nt	nt	27.1%	23.2%[0.501 µM]	28.2µM*	nt
CC(C)CN1CCC2(CC1)CCN(C(=O)c1cnccn1)CC2	nt	nt	20.2%	?	1.2%	nt
COc1ccccc1CN1CCNC(=O)C1CC(=O)NCCCN1CCOCC1 (configuration not stated)	0.0%	-1.3	nt	nt	nt	nt
O=C(Nc1sc2c(c1C(=O)c1ccccc1)CCCC2)c1cccnc1	-2.1%	-1.4	17.2%	39.8µM*	?	1.3%
SMILES	PLK1 PBD inh	CCT chaperon mod	Sfp PPTase inh	G9a block	VDR inh	Mm-Cpn inhibitor
COc1ccc(C2NC(=O)N(C)C3=C2C(=O)N(c2cccc(C(=O)O)c2)C3)cc1 (configuration not stated)	nt	nt	nt	-26.9%[59 µM]	-5.8%	nt
COc1ccc(S(=O)(=O)NCCc2csc3nc(-c4cccc(C)c4)nn23)cc1F	nt	nt	nt	5.7%[59 µM]	2.3%	nt
CCOc1ccccc1Oc1ncnc2c1oc1ccccc12	nt	nt	nt	9.0%[59 µM]	12.8%	nt
CCN(CC)c1ccc(/C=N/n2c(C)cc(C)cc2=O)cc1	-1.1%	-1.5	7.9%	22.6%	16.0%	0.4%
O=C(C[n+]1ccc(/C=C/c2ccccc2)cc1)c1ccc2c(c1)OCCO2	-5.9%	-66.3*	-4.1%	?	-9.0%	-1.2%
COC(=O)CC(N)c1ccc(Br)cc1 (configuration not stated)	-10.1%	-0.5	18.1%	-39.6%	-3.3%	2.3%
O=C(CSc1nccn1-c1ccc(Cl)cc1)N1CCCc2ccccc21	-4.2%	-0.7	-1.7%	50.1µM*	0.7%	1.0%
CCn1c(CSCc2ccc(C)cc2)n[nH]c1=S	-4.8%	-0.4	-7.7%	nt	19.2%	0.3%
CCc1ccc(NC(=O)Cn2c(SCc3ccc(C)cc3)nc3ccncc32)cc1	nt	nt	nt	nt	-2.8%	nt
COc1ccc(C2C=C(c3cccc(OC)c3)Nc3c(C(=O)Nc4ccccc4)cnn32)cc1 (configuration not stated)	nt	nt	nt	8.8%[59 µM]	7.6%	nt
CCN1CCN(CCOCCOc2ccccc2)CC1	-3.4%	-1.2	50.1µM*	nt	-3.5%	-3.9%
CCCSc1nc2cc(C)c(C)cc2n1CC(C)O (configuration not stated)	-6.9%	1.3	-28.3%	11.2µM*	-5.9%	-0.2%
CCC(=O)Nc1ccc(N2CCN(S(C)(=O)=O)CC2)cc1	-7.1%	1.9	-0.9%	-18.9%[59 µM]	6.5%	1.5%
CCCn1c2ccccc2c2cnn(CC(=O)N(Cc3ccccc3)C(C)C)c(=O)c21	nt	nt	nt	-8.6%[59 µM]	0.6%	nt
Cc1cc(NS(=O)(=O)c2ccc(NC(NC(=O)C(C(F)(F)F)C(F)(F)F)(C(F)(F)F)C(F)(F)F)cc2)no1	5.97µM*	-2.3	11.7%	?	?	0.1%
Cc1ccc(S(=O)(=O)CCNC(=O)Cc2ccccc2)cc1	9.47µM*	1.9	22.0%	1.7%	56.2µM*	-2.1%
CCc1ccccc1NC(=O)C1CCCN(c2cnccn2)C1 (configuration not stated)	nt	nt	nt	0.7%[59 µM]	12.4%	nt
COC(=O)c1cccc(NC(=O)CN2CCN(Cc3ccccc3)CC2)c1	-4.0%	3.5	16.9%	?	3.1%	-3.3%
C[C@H](NC(=O)C1CC(=O)N(c2ccc3c(c2)OCO3)C1)C(=O)NC1CCCCC1 (some centres not stated)	10.6µM*	-4.1	2.8%	13.4%	?	0.5%
CN(C)c1ccc(NC(=O)CCSc2nc(-c3ccco3)cc(C(F)(F)F)n2)cc1	nt	nt	nt	0.708µM*	-17.3%	nt
